Test results: PubChem BioAssay (NCATS)
Records with an inconclusive call do not appear. Active and inactive are the calls of the source. Calls follow the shape of the dose curve; as a rule, active = well fitted inhibition curve with a large enough effect; inconclusive = small, poorly fitted or top-dose-only effect; inactive = no such curve, though single readings can be large or run the other way.

Assay: Primary qHTS for small molecule stabilizers of the endoplasmic reticulum resident proteome: Secreted ER Calcium Modulated Protein (SERCaMP) assay (AID 1508630)
Settings: SH-SY5Y GLuc-SERCaMP (Gaussia luciferase released on ER calcium loss) secretion, thapsigargin, luminescence; series mostly up to 38.4 µM; activity change, negative = inhibition: at the top concentration
Method in brief: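 GLuc-SERCaMP-expressing SH-SY5Y cells, pretreated 16 h with compound, are challenged with thapsigargin to empty ER calcium stores; after 4 h, coelenterazine is added directly to the medium and luminescence is imaged.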
% is scaled to controls: 0 for no effect and ±100 for the full control effect.

Activity change, negative = inhibition, inactive:
N=c1ccn2c(n1)OCC1C2O[C@@H](O)[C@H]1O (some centres not stated) -9.79%
C[C@@H](CN(C)C[C@H]1C(=O)O[C@@H]2C[C@@]3(C)CCC[C@]4(CO4)C3CC21)[C@H](O)c1ccccc1 (some centres not stated) -14.7%
COc1ccc2cnoc(=O)c2c1OC -17.3%
COc1cc(CCNC(C)=O)c(C(=O)/C=C/c2cccc(OC)c2OC)cc1OC -19.6%
CC(C)C1=CC2=CC[C@H]3[C@](C)(C(=O)O)CCC[C@]3(C)C2CC1 (some centres not stated) -2.83%
C/C=C/c1ccc2oc(-c3ccc(O)cc3)c(C)c2c1 10.8%
COc1c(C2=CC(=O)N(C)C2=O)c2c(n1C)C(=O)c1ccccc1C2=O -30%
COc1cc2c(cc1OC)C(c1c[nH]c3ccccc13)NCC2 (configuration not stated) -29.2%
C=CC(C1=CC(=O)C=CC1=O)c1ccc(O)cc1 (configuration not stated) -5.78%
COc1cc(/C=C/C(=O)c2c(O)cc(C)oc2=O)ccc1O 20.1%
CC(=O)[C@@]1(O)[C@H](O)CC2C3CCC4CC(O)CC[C@]4(C)C3CC[C@@]21C (some centres not stated) -2.54%
COc1ccccc1C1OC(=O)CC1C(=O)OC[C@@H]1CCCN2CCCCC12 (some centres not stated) 4.32%
O=C1CC(c2ccc(O[C@@H]3OC(CO)[C@@H](O)C(O)C3O)cc2)Oc2cc(O)ccc21 (some centres not stated) -12.8%
CC1CCC2=C1C[C@H](C(C)(C)O)CC[C@@H]2C (some centres not stated) -3.16%
C/C=C(\C)C(=O)O[C@H]1CC(C)=C2C(=O)C=C(C)C2[C@@H]2OC(=O)[C@@](C)(OC(=O)C=C(C)C)C21 (some centres not stated) 30.2%
COc1cc2c(cc1O)-c1ccccc1CN(C)C2 25.2%
Cn1c2c(c(=O)c3ccccc31)C[C@@H](O)C(C)(C)O2 -24.4%
